Laboratory results as given in PubChem BioAssay (NCATS).
“And” between values parts separate entries of the source, which are not always exact repeats. Equal values may be shown once. Inconclusive results are not listed. Some compounds were tested as several samples or in several runs, with calls that do not always agree. The source made the active and inactive calls. Unless noted, calls follow the shape of the dose curve; as a rule, active = well fitted curve in the direction sought with a large enough effect; inconclusive = small, poorly fitted or top-dose-only effect, or another doubt; inactive = no such curve, though single readings can be large; an effect the other way counts as inactive or inconclusive.

Tests used:
[1] = Cell Viability - Jurkat (AID 426;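 active = dose-dependent loss of cell ATP signal giving a full or clear fitted curve, ranked by lower potency value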;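 also: potency is read from the fitted curve at half-maximal effect; cells exposed to compound for 40 hours at 37 °C before ATP read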); details: qHTS
Procedure, shortened: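 Jurkat (Clone E6-1) cells, 5000/well in complete medium, exposed to compounds for 40 hr at 37C; intracellular ATP measured by CellTiter-Glo luminescence after 20 min at room temperature. AC50 from Hill fits.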

[2] = Cell Viability - SK-N-SH (AID 435; calls by dose curve;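 also: potency is read from the fitted curve at half-maximal effect; compound exposure lasted 40 h at 37 °C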); details: SK-N-SH neuroblastoma cell viability qHTS
Procedure, shortened: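 Cells seeded at 1500 per well and incubated 5 hr at 37 °C. Compound added, then 40 hr at 37 °C. CellTiter-Glo added, 20 min at room temperature, luminescence read.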

[3] = Cell Viability - SH-SY5Y (AID 544); details: SH-SY5Y neuroblastoma cell viability; viability change, negative = cytotoxic: at 92.2 µM (top of the series); also: nearly all actives have a fitted effect of over 55% in size; also: potency is read from the fitted curve at half-maximal effect;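 as to viability change, negative = cytotoxic: 0% = DMSO alone and -100% = 100 µM tamoxifen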
Procedure, shortened: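 SH-SY5Y human neuroblastoma cells (1500/well) incubated 5 h, then compound-treated 40 h at 37 °C in complete medium. Viability read as intracellular ATP by CellTiter-Glo luminescence after 20 min; AC50 from Hill-equation fits of qHTS concentration-response.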

[4] = MultiTox-Fluor Cytotoxicity Assay - LYMP1-002 - Dead Cells (AID 960); details: LYMP1-002 lymphoblastoid cells, dead-cell protease fluorescence; series mostly up to 46.1 µM; also: nearly all actives have a fitted effect of over 60% in size; also: potency is read from the fitted curve at half-maximal effect
Procedure, shortened: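 Human lymphoblastoid LYMP1-002 cells, 2500/well, treated 16 h at 37 C; dead-cell protease cleavage of bis-AAF-R110 read by fluorescence (485/520); normalized to DMSO and 15 uM tetraoctylammonium bromide; AC50 from Hill fit.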

[5] = Cell Viability - LYMP2-015 (AID 971); details: LYMP2-015 lymphoblastoid cell viability; series mostly up to 92.2 µM; also: nearly all actives have a fitted effect of over 55% in size; also: potency is read from the fitted curve at half-maximal effect
Procedure, shortened: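 LYMP2-015 human lymphoblastoid cells (2500/well) in complete medium, compound-treated 24 h at 37 C; viability read as cellular ATP by CellTiter-Glo luminescence after 30 min at room temperature. AC50 from Hill-equation fits of qHTS concentration-response data.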

[6] = Cell Viability - LYMP2-010 (AID 981); details: LYMP2-010 lymphoblastoid cell viability, qHTS; series mostly up to 92.2 µM;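 also: cells exposed to compound for 24 hours at 37 °C; nearly all actives have a fitted effect of over 55% in size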; also: potency is read from the fitted curve at half-maximal effect
Procedure, shortened: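 Human lymphoblastoid LYMP2-010 cells (2500/well) treated 24 h at 37 C in complete medium; viability read as intracellular ATP by CellTiter-Glo luminescence. AC50 from Hill fits of concentration-response data; tetraoctylammonium bromide positive control.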

[7] = molecular target: Glucocorticoid receptor (Homo sapiens) (UniProt P04150); assay: qHTS assay for small molecule agonists of glucocorticoid receptor signaling (AID 588532; active = well fitted curve in the direction sought with a large enough effect in the signal ratio, with a control signal flat; the % refers to the signal ratio;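 also: 100% = dexamethasone at 0.1 µM and 0% = DMSO only wells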); details: HeLa MMTV-bla, beta-lactamase ratio, agonist, 18 h; stronger effect = higher value; percent of dexamethasone control, DMSO zero
Procedure, shortened: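 Stimulation of a glucocorticoid response element-driven beta-lactamase gene was measured in HeLa cells. Responses were scaled between DMSO basal and 0.1 uM dexamethasone, then fitted for half-maximal stimulation.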

[8] = molecular target: Vitamin D3 receptor (Homo sapiens) (UniProt P11473); assay: qHTS assay for small molecule agonists of vitamin D receptor signaling (AID 588543; calls by dose curve;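 also: 0% = DMSO basal and 100% = reference agonist control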); details: HEK293T VDR-UAS-bla, beta-lactamase ratio, 16 h; series mostly up to 76.8 µM
Procedure, shortened: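 qHTS in agonist mode: compound titrations stimulate a VDR-driven β-lactamase reporter in HEK293T cells over 16 h at 37 °C. Response normalized to 50 nM 1α,25-dihydroxyvitamin D3 = 100%, DMSO = 0%; Hill fitting gives EC50 and maximal response.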

[9] = qHTS assay for small molecule agonists of retinoid X receptor alpha signaling (AID 588544); details: HEK293T RXRa-UAS-bla, beta-lactamase reporter, 18 h; 530 nm emission
[10] = molecular target: Thyroid hormone receptor beta (Homo sapiens) (UniProt P10828); assay: qHTS assay for small molecule agonists of thyroid hormone receptor beta signaling (AID 588545; calls by dose curve); details: TR-UAS-bla GripTite HEK 293, beta-lactamase ratio, agonist mode, 18 h; series mostly up to 76.7 µM
Procedure, shortened: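 HEK 293 TR-UAS-bla; agonist mode; 18 hrs, 37 C; CCF4, ex 405/em 460 and 530 nm; norm. T3 10 nM = 100%, DMSO = 0%; Hill fit → EC50, efficacy.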

[11] = molecular target: Voltage-gated inwardly rectifying potassium channel KCNH2 (Homo sapiens) (UniProt Q12809); assay: qHTS Assay for Small Molecule Inhibitors of the Human hERG Channel Activity (AID 588834); details: U2OS BacMam hERG, FluxOR thallium flux fluorescence; series mostly up to 92.2 µM;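 also: top concentration of the series differs between compounds; % is scaled to controls: 0 for no effect and ±100 for the full control effect; lower thallium flux fluorescence means stronger hERG block; nearly all actives have a fitted effect of over 50% in size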
Procedure, shortened: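 Measured: FluxOR fluorescence after thallium stimulation in U2OS cells transduced with hERG by baculovirus. Compounds pre-incubated around 10 min; medium Opti-MEM with 2% FCS. AC50 from Hill equation.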

[12] = qHTS assay for small molecule activators of the p53 signaling pathway (AID 651743; active = well fitted activation curve with a large enough effect in the signal ratio, not every such curve was filed as active; the % refers to the signal ratio; also: potency is read from the fitted curve at half-maximal effect; as to activation: % of control where 0% means no effect); details: HCT-116 p53RE-bla, beta-lactamase FRET ratio, 16 h; activation: stronger effect = higher value
Procedure, shortened: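 Cell-based beta-lactamase reporter (p53 response elements, HCT-116 background). After a 5-hour preincubation, cells received compound for 16 hours at 37 C; substrate development ran 2 hours at room temperature.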

[13] = qHTS assay for small molecule disruptors of the mitochondrial membrane potential - 1 hr assay (AID 651754; calls by dose curve; also: nearly all actives have a fitted effect of over 35% in size; also: potency is read from the fitted curve at half-maximal effect); details: series mostly up to 92.2 µM
Procedure, shortened: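 HepG2 cells, attached overnight, were exposed to compound for 1 hr at 37C, then stained 30 min with a potentiometric dye. Ratio of red aggregate (590nm) to green monomer (535nm) fluorescence reports membrane potential; collapse shifts signal toward green.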

[14] = qHTS assay for small molecule agonists of the antioxidant response element (ARE) signaling pathway measured by Nrf2-dependant transcriptional activity (AID 720636; active = well fitted curve in the direction sought with a large enough effect in the repeat runs; an effect the other way counts as inactive or inconclusive;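 also: HepG2 cells with an ARE-driven luciferase reporter; % of control where 0% means no effect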); details: ARE-luc HepG2, Nrf2 luciferase reporter, 16 h; series mostly up to 92.4 µM
Procedure, shortened: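 Cells: ARE-luc HepG2 with Nrf2-responsive luciferase. Medium contained 1% dialyzed FBS. Compound exposure lasted 16 hr at 37 C and 5% CO2, followed by ONE-Glo luciferase detection.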

[15] = qHTS assay for small molecule activators of the human pregnane X receptor (PXR) signaling pathway (AID 720659; call rule not given here; also: 0% is about no effect); details: DPX-2 HepG2 CYP3A4-luciferase, 24 h; series mostly up to 92.3 µM
[16] = molecular target: Nuclear receptor ROR-gamma (Homo sapiens) (UniProt P51449); assay: qHTS assay for small molecule antagonists of the retinoid-related orphan receptor gamma (ROR-gamma) signaling pathway (AID 651802); details: ROR-gamma antagonist cell reporter assay; series mostly up to 92.2 µM;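 also: luciferase reporter luminescence driven by ROR response element; % is scaled to controls: 0 for no effect and ±100 for the full control effect; nearly all actives have a fitted effect of over 60% in size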
Procedure, shortened: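 CHO cells with TET-inducible ROR-gamma and RORE-luciferase reporter, dosed then doxycycline-induced. After 16 h at 37C, One-Glo luminescence read; decreased signal indicates antagonism.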

[17] = qHTS assay for small molecule antagonists of the retinoid-related orphan receptor gamma (ROR-gamma) signaling pathway - cell viability counter screen (AID 720652; active = well fitted curve in the direction sought with a large enough effect in the repeat runs; an effect the other way counts as inactive or inconclusive;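 also: compound exposure lasted 16 hr before ATP read; % is scaled to controls: 0 for no effect and ±100 for the full control effect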); details: RORgamma reporter cell line viability counter screen; series mostly up to 92.2 µM
Procedure, shortened: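 CHO cells carrying TET-inducible ROR and RORE-luciferase reporter, plated 5 hr, then dosed with compound plus doxycycline. After 16 hr at 37 C, viability read as intracellular ATP by CellTiter-Glo luminescence.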

[18] = Cell Viability - Hek293 (AID 427;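 active = compounds whose dose-response curve shows a full or clear partial loss of cell viability, called from curve shape rather than a numeric limit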;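 also: potency is read from the fitted curve at half-maximal effect; cells exposed to compound for 40 hours at 37 °C before reading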); details: qHTS
Procedure, shortened: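 AC50 values derive from Hill-modelled concentration-response of ATP-based luminescence, normalized between DMSO-only and 100 uM tamoxifen controls. Cells were exposed in complete culture medium for 40 hr at 37 °C before detection.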

[19] = molecular target: Cytochrome P450 3A4 (Homo sapiens) (UniProt P08684); assay: qHTS Assay for Inhibitors and Substrates of Cytochrome P450 3A4 (AID 884); details: recombinant CYP3A4, Luciferin-PPXE luminescence; series mostly up to 57.1 µM; also: % is scaled to controls: 0 for no effect and ±100 for the full control effect; nearly all actives have a fitted effect of over 50% in size
Procedure, shortened: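 20 nM human CYP3A4 with 25 uM Luciferin-PPXE (at KM) in 200 mM KPO4, preincubated 10 min with compound; NADPH regeneration started a 60 min RT reaction. Luciferin detected by luminescence, normalized to 57 uM ketoconazole as full inhibition.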

[20] = qHTS assay for small molecule activators of the nuclear factor-kappa B (NF-kB) signaling pathway (AID 651749; active = well fitted activation curve with a large enough effect in the signal ratio; the % refers to the signal ratio; also: % of control where 0% means no effect); details: NF-kB-bla ME-180 cells, beta-lactamase FRET ratio, 16 h; stronger effect = higher value
Procedure, shortened: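 Screening used 2,000 ME-180 reporter cells per well exposed to pinned compound (23 nL) or DMSO; after 16 hr at 37C, beta-lactamase expression under NF-kB control was assessed through FRET.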

Chain of Cytochrome P450 3A4 (Homo sapiens) (P08684 whole entry, looked up): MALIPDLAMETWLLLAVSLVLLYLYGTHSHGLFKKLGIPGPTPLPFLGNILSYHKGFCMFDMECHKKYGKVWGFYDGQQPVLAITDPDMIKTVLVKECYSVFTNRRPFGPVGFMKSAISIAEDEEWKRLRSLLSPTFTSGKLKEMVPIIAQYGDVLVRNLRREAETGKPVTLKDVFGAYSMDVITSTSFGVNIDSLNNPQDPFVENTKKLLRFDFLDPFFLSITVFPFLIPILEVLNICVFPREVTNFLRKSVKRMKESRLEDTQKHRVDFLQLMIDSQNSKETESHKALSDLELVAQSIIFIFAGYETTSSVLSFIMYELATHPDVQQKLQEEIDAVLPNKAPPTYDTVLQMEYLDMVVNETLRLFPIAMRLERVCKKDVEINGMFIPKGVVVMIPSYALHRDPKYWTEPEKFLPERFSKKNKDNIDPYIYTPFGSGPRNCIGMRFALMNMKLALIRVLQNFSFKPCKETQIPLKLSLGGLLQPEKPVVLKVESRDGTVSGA
Chain of Vitamin D3 receptor (Homo sapiens) (P11473 whole entry, looked up): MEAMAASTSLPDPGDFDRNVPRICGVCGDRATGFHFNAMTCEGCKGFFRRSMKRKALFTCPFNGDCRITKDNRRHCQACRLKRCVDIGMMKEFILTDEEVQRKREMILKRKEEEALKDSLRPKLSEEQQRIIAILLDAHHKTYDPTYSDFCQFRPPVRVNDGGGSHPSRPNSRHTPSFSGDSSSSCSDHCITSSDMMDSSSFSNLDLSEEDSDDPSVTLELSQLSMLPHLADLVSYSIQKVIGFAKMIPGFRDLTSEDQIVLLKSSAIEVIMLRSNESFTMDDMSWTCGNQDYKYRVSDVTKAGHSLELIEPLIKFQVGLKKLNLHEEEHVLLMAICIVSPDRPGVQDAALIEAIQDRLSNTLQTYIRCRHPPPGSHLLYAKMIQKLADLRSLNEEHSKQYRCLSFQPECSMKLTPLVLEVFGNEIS
Chain of Voltage-gated inwardly rectifying potassium channel KCNH2 (Homo sapiens) (Q12809 whole entry, looked up): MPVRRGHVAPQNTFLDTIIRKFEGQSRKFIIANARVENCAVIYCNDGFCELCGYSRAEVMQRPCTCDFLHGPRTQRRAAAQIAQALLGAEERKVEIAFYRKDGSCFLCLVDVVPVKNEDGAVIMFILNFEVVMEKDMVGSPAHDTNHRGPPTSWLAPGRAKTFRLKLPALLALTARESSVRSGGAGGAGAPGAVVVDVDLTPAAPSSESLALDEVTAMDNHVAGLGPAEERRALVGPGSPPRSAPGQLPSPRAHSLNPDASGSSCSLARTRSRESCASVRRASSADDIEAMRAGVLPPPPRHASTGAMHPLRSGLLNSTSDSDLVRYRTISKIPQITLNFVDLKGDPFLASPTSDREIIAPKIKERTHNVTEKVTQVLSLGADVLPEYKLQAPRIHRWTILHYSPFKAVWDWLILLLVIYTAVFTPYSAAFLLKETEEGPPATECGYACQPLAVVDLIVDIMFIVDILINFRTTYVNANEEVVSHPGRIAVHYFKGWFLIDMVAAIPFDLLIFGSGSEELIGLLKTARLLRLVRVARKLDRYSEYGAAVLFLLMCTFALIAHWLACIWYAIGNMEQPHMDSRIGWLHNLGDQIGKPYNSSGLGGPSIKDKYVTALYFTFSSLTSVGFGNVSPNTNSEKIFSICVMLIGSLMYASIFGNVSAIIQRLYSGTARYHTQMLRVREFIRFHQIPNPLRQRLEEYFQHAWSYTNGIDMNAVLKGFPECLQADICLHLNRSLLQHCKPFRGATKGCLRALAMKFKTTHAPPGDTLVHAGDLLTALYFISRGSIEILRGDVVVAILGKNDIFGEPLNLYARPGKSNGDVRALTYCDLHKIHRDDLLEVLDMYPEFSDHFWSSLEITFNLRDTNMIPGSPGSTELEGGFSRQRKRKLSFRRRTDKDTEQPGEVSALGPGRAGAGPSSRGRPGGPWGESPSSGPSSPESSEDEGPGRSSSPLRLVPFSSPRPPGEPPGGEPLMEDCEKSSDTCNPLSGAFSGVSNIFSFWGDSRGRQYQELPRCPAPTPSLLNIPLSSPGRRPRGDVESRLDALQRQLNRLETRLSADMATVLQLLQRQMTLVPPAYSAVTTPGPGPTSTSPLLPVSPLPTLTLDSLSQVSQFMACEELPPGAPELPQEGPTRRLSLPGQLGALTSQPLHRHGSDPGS
Chain of Glucocorticoid receptor (Homo sapiens) (P04150 whole entry, looked up): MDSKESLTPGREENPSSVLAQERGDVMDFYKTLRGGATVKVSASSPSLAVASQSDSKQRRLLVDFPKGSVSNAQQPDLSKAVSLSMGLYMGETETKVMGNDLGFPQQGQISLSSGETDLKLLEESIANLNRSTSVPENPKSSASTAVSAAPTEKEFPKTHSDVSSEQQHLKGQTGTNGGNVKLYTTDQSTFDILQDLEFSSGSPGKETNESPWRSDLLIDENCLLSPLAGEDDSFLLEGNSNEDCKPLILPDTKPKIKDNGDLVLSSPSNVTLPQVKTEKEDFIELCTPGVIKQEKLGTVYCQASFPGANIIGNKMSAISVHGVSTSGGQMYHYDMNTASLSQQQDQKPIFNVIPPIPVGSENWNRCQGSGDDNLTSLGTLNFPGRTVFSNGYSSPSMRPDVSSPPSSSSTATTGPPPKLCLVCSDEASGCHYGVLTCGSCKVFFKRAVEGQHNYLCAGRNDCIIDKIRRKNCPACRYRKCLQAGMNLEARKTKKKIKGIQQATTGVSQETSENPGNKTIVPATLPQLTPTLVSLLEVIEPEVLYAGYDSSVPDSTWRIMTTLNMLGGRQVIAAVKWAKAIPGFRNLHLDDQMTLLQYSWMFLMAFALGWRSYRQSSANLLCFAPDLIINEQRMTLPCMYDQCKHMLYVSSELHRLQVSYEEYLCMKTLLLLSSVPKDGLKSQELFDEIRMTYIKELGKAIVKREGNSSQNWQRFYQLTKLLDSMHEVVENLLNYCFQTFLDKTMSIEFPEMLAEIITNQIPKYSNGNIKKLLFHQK
Chain of Nuclear receptor ROR-gamma (Homo sapiens) (P51449 whole entry, looked up): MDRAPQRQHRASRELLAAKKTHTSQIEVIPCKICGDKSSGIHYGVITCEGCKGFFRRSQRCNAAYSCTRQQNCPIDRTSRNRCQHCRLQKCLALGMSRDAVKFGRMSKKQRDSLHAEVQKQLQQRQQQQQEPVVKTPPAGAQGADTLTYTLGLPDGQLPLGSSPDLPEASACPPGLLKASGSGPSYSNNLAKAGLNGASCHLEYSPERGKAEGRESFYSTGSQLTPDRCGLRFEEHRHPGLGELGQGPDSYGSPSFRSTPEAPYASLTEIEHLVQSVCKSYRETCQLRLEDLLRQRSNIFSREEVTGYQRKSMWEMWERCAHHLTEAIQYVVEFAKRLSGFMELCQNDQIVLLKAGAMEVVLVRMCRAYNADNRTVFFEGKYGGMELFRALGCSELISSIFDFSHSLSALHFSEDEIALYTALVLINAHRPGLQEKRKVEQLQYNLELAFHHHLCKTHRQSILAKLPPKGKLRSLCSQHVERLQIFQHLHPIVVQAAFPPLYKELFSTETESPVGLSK
Chain of Thyroid hormone receptor beta (Homo sapiens) (P10828 whole entry, looked up): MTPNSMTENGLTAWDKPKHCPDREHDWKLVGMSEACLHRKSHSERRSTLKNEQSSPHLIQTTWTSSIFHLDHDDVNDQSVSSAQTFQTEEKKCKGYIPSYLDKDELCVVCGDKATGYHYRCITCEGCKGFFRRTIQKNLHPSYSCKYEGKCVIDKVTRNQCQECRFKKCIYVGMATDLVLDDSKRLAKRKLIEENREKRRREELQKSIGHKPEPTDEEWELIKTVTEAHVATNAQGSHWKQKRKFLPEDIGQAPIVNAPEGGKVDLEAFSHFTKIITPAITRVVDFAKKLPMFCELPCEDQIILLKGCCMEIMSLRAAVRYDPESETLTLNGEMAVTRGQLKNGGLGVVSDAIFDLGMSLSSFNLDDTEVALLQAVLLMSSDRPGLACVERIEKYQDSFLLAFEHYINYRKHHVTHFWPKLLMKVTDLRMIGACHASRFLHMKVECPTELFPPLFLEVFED

C=CC(=O)OCCCCCCOC(=O)C=C
3.42%: max response [9]
inactive: activation [7] -0.42% and -1.5% | Potency [8] | Potency [10] | Potency [11] | activation [12] -3.66% | Potency [13] | Potency [14] | outcome [15]
active: Potency [1] 21.1 µM | Potency [2] 50.2 µM | viability change, negative = cytotoxic [3] -98.1% | Potency [4] 31.6 µM | Potency [5] 39.8 µM | Potency [6] 39.8 µM | Potency [12] 70.8 µM

Cc1cc(-c2ccc(N=Nc3cc(S(=O)(=O)O)c4ccccc4c3N)c(C)c2)ccc1N=Nc1cc(S(=O)(=O)O)c2ccccc2c1N
active: Potency [3] 31.6 µM
inactive: Potency [8] | Potency [10] | Potency [11] | Potency [16] | Potency [14] | Potency [17] | outcome [15]
-22%: max response [9]

Nc1ccccc1O
23.5%: max response [9]
active: Potency [13] 15 µM
inactive: Potency [18] > 92 µM | Potency [2] > 92 µM | Potency [19] | Potency [4] | activation [7] 7.62% | Potency [8] | Potency [10] | Potency [11] | activation [12] 17.3% | Potency [14] | Potency [17]

O=C(OCC1CO1)C1CCCCC1C(=O)OCC1CO1 (stereo unspecified)
inactive: activation [7] 2.8% | Potency [11] | Potency [13] | Potency [16] | Potency [17] | outcome [15]
active: Potency [3] 25.1 µM | Potency [6] 50.1 µM

CC(C)(C)C(=O)C1C(=O)c2ccccc2C1=O
inactive: Potency [19] | Potency [4] | activation [7] -3.45% | Potency [8] | Potency [11] | activation [12] 12% | activation [20] 1.49% | Potency [13] | Potency [14]
active: Potency [2] 20.1 µM

O=C1c2ccccc2C(=O)C1(O)O
5.07%: max response [9]
active: Potency [1] 34.4 µM
inactive: Potency [19] | Potency [4] | Potency [8] | Potency [10] | Potency [11] | activation [20] -0.508% | Potency [14] | outcome [15]

O=CC(=O)c1ccccc1
-0.232%: max response [9]
inactive: Potency [18] > 92 µM | Potency [2] > 92 µM | Potency [3] | Potency [19] | Potency [4] | Potency [6] | activation [7] -5.46% | Potency [8] | Potency [11] | activation [12] -5.31% | activation [20] -1.11% | Potency [13] | Potency [14] | Potency [17] | outcome [15]

O=C(O)c1ccc([N+](=O)[O-])cc1
-0.875% and -5.25%: max response [9]
inactive: Potency [18] > 92 µM | Potency [2] > 92 µM | Potency [3] | Potency [19] | Potency [4] | Potency [5] | Potency [6] | activation [7] 3.87% and 0.51% | Potency [8] | Potency [10] | Potency [11] | activation [12] -2.78% and 0.222% | activation [20] -1.53% and -0.205% | Potency [13] | Potency [16] | Potency [14] | Potency [17] | outcome [15]
